Laboratory results reported in the supplement of paper PMC6555819.

The sequences below were run on VDR:RXRa (NR concentration 270 nM, RXRa partner concentration 90 nM) (assay: PBM binding z-score (relative to random genomic background probes); higher = stronger binding; sequences stand for … in GC…GCGATTGACAGCGTAGAATGAAGG).
Method: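 Protein-binding microarray (Agilent 4x180K custom design, double-stranded 60-nt probes: 5' GC cap, 34-nt variable region, 24-nt constant primer region; full probe sequence given). Purified or IVT nuclear receptor:RXRα heterodimers (3:1 NR:RXRα, mostly 270:90 nM) or homodimers were incubated for 1 h in PBS with 2% milk and no ligand, then detected with Alexa488 antibodies. Fluorescence from o1-orientation probes (~5 replicates averaged) was converted to z-scores against 500 random hg19 background probes. Variable regions are seed direct-repeat (DR0–DR5) sites, all their single-nucleotide variants and half-site ablations.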
For ATCTCTAGGTAACAAGGTCAGTGAAAGAGAGGAC, the PBM binding z-score was 2.12.
ATATGAAGGTTATCGGGTCATTCAGTTTGCGCAT was tested, and the PBM binding z-score was 5.41.
GATTACGGGTCAAAGGTTATAGCATGAATAGAAT gave a PBM binding z-score of 5.82.
In the case of CTCGAAAGGGCGTGCTCAGGTGAGTATACCAAAC, the PBM binding z-score is reported as -0.0475.
Work on CGTGCAAGGTCAGAGAGGTCAGTGAATGCCGAGT yielded a PBM binding z-score of 7.22.
For TCGAGTAGGTTCCGGGGGCATTCAGGGATGAAGA, the PBM binding z-score was 2.54.
Sequence ATATATAGGTTAGGGTCATTCAGAAAGTAGGGAA has a PBM binding z-score of 4.75.
CCTAGCAGGCGAGGGTCACTCAAGCATTTCGCTT showed a PBM binding z-score of 1.59.
AGTCAAAGTTCAGGACGAGGTACCGTAAAGCACG gave a PBM binding z-score of 2.08.
With CCGAGTAGGTTACGAGGGGGCAATCAGTGCGAAT the PBM binding z-score was 4.72.
For TCGAGTAGGTTAAGGGGGCATTCAGGGATGAAGA, the PBM binding z-score was 3.35.
TCGAGTAGGTTACGAGGGCATTCAGGGATGAAGA was tested, and the PBM binding z-score was 2.32.
CCCAGTAGGTTACGAGGGGGCATTCAGTGCGAAT gave a PBM binding z-score of 5.29.
Work on CCGAGTAGGCTACGAGGGGGCATTCAGTGCGAAT yielded a PBM binding z-score of 3.16.
ACTAGTTGGTCAGCTGAGGTCACACACAATTCGG showed a PBM binding z-score of 4.67.
Work on CAAACTAGGTCACCGGAAGGTCATAGTCCGCATG yielded a PBM binding z-score of 5.66.
For ATACGTAGGTTATCGGGTCATTCAGTTTGCGCAT, the PBM binding z-score was 5.06.
For TCATATAGGTAAAAGGTCAAAGTCGGTGTGGTAA, the PBM binding z-score was 5.3.
With CGAACTAGGTCACCAGGACACTGAAGAGGTTGGA the PBM binding z-score was 2.56.
CGAACTAGGTCACCAGGACAGTGGAGAGGTTGGA gave a PBM binding z-score of 1.99.
Sequence CGAACTAGGTCAAAGGGCAGTGAAAGGCGACGTA has a PBM binding z-score of 2.63.
AATACAGGGTCACTTGGCCAGAGTAGGTACGAAT gave a PBM binding z-score of 4.36.
Sequence CGAACTAGGTCAAAGGACAGTGATAGGCGACGTA has a PBM binding z-score of 1.45.
GCTGCTCGGTCAACTGATGGTCAGCTAAAGCTCG was tested, and the PBM binding z-score was -0.285.
CCGAGTAGGTTACGACGGGGCATTCAGTGCGAAT showed a PBM binding z-score of 1.49.
Sequence TCGAGTAGGTTACGGTGGCATTCAGGGATGAAGA has a PBM binding z-score of 0.16.
Sequence TCGAGTAGGTTACGGGCGCATTCAGGGATGAAGA has a PBM binding z-score of -0.354.
CGAACTAGGTCAGAGGACAGTGAAAGGCGACGTA was tested, and the PBM binding z-score was 0.161.
TCTGCTAGGTCAGGTGGTCAGCTAACGAGCTGCC was tested, and the PBM binding z-score was 0.132.
CCTACTGGGCCATTCAGAGGTCATCGATCATATG was tested, and the PBM binding z-score was 4.05.
CGAACTAGGTCACCTGGACAGTGAAGAGGTTGGA was tested, and the PBM binding z-score was 2.34.
CGTCAAAGTTCAAGGTTACGTAACAGAAAGCAGC was tested, and the PBM binding z-score was 4.31.
CGAACTAGGTCAAACGACAGTGAAAGGCGACGTA was tested, and the PBM binding z-score was 1.43.
In the case of CCTTACGGGTCAGTGACAGGTTATAGCATTTGGA, the PBM binding z-score is reported as 2.49.
Sequence CCGAGTAGGTTACGAGGGGACATTCAGTGCGAAT has a PBM binding z-score of 2.82.
Work on TCGAGTAAGTTACGGGGGCATTCAGGGATGAAGA yielded a PBM binding z-score of 3.01.
With TCTAGCAGGCCATAGGGTCACTCAAGAGGTACGG the PBM binding z-score was 2.62.
For CCTACTGGGCCACGAAAGGTCCTTGATTCAGTGA, the PBM binding z-score was -0.615.
With TGAATGAGGTCAAAGATCAGGGAACGTGGCGTCG the PBM binding z-score was 5.6.
Sequence CGTCCAAGGTCAAAGGTCAGTAAAGAGATGACGG has a PBM binding z-score of 6.53.
